HCMV antiviral – inhibitors of human cytomegalovirus | HFF cells, HCMV-luciferase reporter, 72 h; active compounds read low | activity change, negative = inhibition, % at 57.5 µM | 4.5% of 410,000 active | AID 1259415; in the data active means activity change below about -60%; inconclusive means no clear call, values can overlap the other calls; inactive means above about -39%; further: on the % scale 0 is the no-effect control and ±100 the full control effect
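Luciferase read-out from HCMV-luciferase-infected HFFs (MOI 1 PFU/cell) 72 h post infection at 37C; compounds added after 16 h cell attachment; activity normalized between buffer-only basal and Salinomycin (10uM) inhibitor controls.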
HCV inh – blocks hepatitis C virus. Huh7.5.1 HCVcc-Cre infection, luciferase reporter, 44 h. Potency, µM (highest dose often 41.8 µM), for the others: top-dose activity change, negative = inhibition, hits mostly inhibitors. 3.4% of 340,000 active. AID 651820; further: potency means the concentration at half of the fitted maximal effect; on the % scale 0 is the no-effect control and ±100 the full control effect
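After 44 h co-culture of compound, cells and HCVcc-Cre (~0.5 moi), substrate is added for 15 min at room temperature and luciferase measured over 15 sec. Cells were seeded at 1,000/well and pre-cultured 4 h.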
Pf growth 96h – P. falciparum growth inhibition at 96 hour, primary screen for plastid delayed-death inhibitors; 6.9% of 320,000 active; Potency, µM (highest dose often 28.7 µM), without a hit: at the highest dose activity change, negative = inhibition, usual class: inhibitors; P. falciparum luciferase reporter growth, 96 h; further: potency means the concentration at half of the fitted maximal effect; on the % scale 0 is the no-effect control and ±100 the full control effect
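Cell-based qHTS: luciferase-tagged P. falciparum in erythrocytes (2% hematocrit, 0.05% parasitemia final) incubated with compounds for 96 hours, 37 C, 5% CO2; luciferase detection reagent then added and luminescence measured.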
Pf growth 48h – P. falciparum growth inhibition at 48 hours (one generation); P. falciparum luciferase growth in erythrocytes, 48 h; Potency, µM (top dose mostly 28.7 µM), without a hit: top-dose activity change, negative = inhibition, usual class: inhibitors; 5.9% of 310,000 active; AID 504832; further: potency means the concentration at half of the fitted maximal effect; on the % scale 0 is the no-effect control and ±100 the full control effect
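In quantitative HTS format, infected erythrocytes bearing luciferase-reporter parasites were treated for a single generation at 37 C. Luminescence after adding detection reagent served as the growth measure.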
Sm TGR inh – S. mansoni TGR enzyme inhibition | Potency, µM (doses to about 114 µM), for the others: at the highest dose activity change, negative = inhibition, actives largely listed as inhibitors | AID 485364 | 3% of 360,000 active | purified TGR, DTNB reduction, TNB absorbance 405 nm; further: potency means the concentration at half of the fitted maximal effect; on the % scale 0 is the no-effect control and ±100 the full control effect; nearly all actives have a fitted effect of over 60% in size
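Kinetic colorimetric format: TGR-catalysed, NADPH-driven DTNB reduction monitored via TNB absorbance. Enzyme dispensed at 20 nM; compound exposure 15 min at room temperature before reaction start.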
SARS PLpro yeast – inhibitors of SARS-CoV papain-like protease in yeast; Potency, µM (doses to about 32.9 µM), for inactives: at the highest dose activity, positive = growth rescue, hits mostly activators; S. cerevisiae expressing SARS-CoV PLpro, growth rescue; AID 485353; 0.19% of 330,000 active; calls by dose curve; further: potency means the concentration at half of the fitted maximal effect; 0% is about no effect; nearly all actives have a fitted effect of over 55% in size
* marks the source's active call; other numbers are inactive results; ? = inconclusive; nt = not tested or not shown; ! = a repeat was not active; [ ] = another dose, or the depositor's remark. Shown are actives, neighbours in structure and some others; about 15% of the full set was active somewhere. Unless noted, the call rests on the fitted dose curve; in most records, active means well fitted curve in the direction sought with a large enough effect; inconclusive means small, poorly fitted or top-dose-only effect, or another doubt; inactive means no such curve, though single readings can be large; an effect the other way counts as inactive or inconclusive.

SMILES	HCMV antiviral	HCV inh	Pf growth 96h	Pf growth 48h	Sm TGR inh	SARS PLpro yeast
CCOC(=O)c1sc(NC(=O)c2cc3nc(-c4ccccc4)cc(C(F)(F)F)n3n2)c(C(=O)OCC)c1C	-23	nt	nt	nt	6%	nt
COc1ccc(CN2CCCC(N3CCN(c4cccc(Cl)c4)CC3)C2)cc1OC (stereo not drawn)	19	-13%	9.3µM*	?	-2%	-3%
COc1cc([N+](=O)[O-])ccc1NC(=O)Nc1ccc(C(=O)N2CCCC2)cc1	?	-9%	?	?	?	13%
Cn1c(O)c(C2=NNC(c3ccc(Cl)cc3)C2)c(=O)n(C)c1=O (stereo not drawn)	8	6%	?	13µM*	3%	0%
Cc1ccc(S(=O)(=O)N(CC(=O)Nc2cccc(N(C)S(C)(=O)=O)c2)c2ccc(Cl)c(Cl)c2)cc1	-11	?	?	13µM*	0%	-2%
Cn1nnc2c(NCCc3ccccc3)ncnc21	-35	nt	nt	nt	4%	nt
O=C(O)/C=C/C(O)c1ccc(Cl)cc1 (stereo not drawn)	42	-2%	1%	?	25µM*	nt
CCOc1ccc(CNCc2c(C(=O)O)n(Cc3ccc(OC)cc3)c3ccccc23)cc1	?	nt	nt	nt	-5%	nt
CCC1(C)CN=C(c2ccccc2)NC1 (stereo not drawn)	-23	9%	nt	nt	nt	nt
Brc1ccc(-c2ccc(CNCCSc3nnnn3-c3ccccc3)o2)cc1	20	nt	nt	nt	18µM*	nt
Cc1ccc(C(=O)c2cn(Cc3cccc(C)c3)c3nc(C)ccc3c2=O)cc1	-6	nt	nt	nt	7%	nt
O=C(CSC1=NCCS1)Nc1nc2ccccc2s1	-68*	?	-11%	91%	-21%	-4%
O=C(CSc1n[nH]c(-c2ccccc2)n1)c1ccccc1	37	-8%	68%	22%	-5%	-21%
CC(C)C(NCC(=O)Nc1ccccc1C(=O)NC1CC1)c1ccccc1 (stereo not drawn)	-35	-21%	nt	nt	nt	?
Cc1cc(C)cc(NC(=S)NC2CC3CCC(C2)N3Cc2ccco2)c1 (stereo not drawn)	-40	-7%	2.3µM*	?	-32%	0%
CSc1ncc(Cl)c(C(=O)Nc2cccc(Cl)c2)n1	0	-18%	?	-11%	6%	-1%
Cc1ccnc(NC(=S)NC(=O)/C=C/c2ccc(Cl)cc2)c1	21	13%	4.1µM*	57%	4%	1%
CCOC(=O)c1cccc(-c2ccc(C=O)o2)c1	54	-16%	?	8%	50µM*	-34%
CCOc1cc(CNC2CCCC2)ccc1OCc1ccccc1Cl	-11	3.2µM*	-55%[5.75 µM]	?	9%	-1%
Cn1c(=O)n(C)c2cc([N+](=O)[O-])c(N3CCN(C(=O)c4ccccc4Br)CC3)cc21	?	13µM*	9%	-16%	nt	1%
O=c1c2ccccc2nc(SCc2cccc(F)c2)n1Cc1ccco1	?	?	7%	?	-17%	-12%
COc1ccccc1NC(=O)CN1CC(=O)Nc2ccccc21	-11	18%	?	-14%	-20%	-1%
Cc1ccc([N+](=O)[O-])cc1S(=O)(=O)N1CCn2cccc2C1c1ccccc1 (stereo not drawn)	-16	nt	nt	nt	4%	nt
Cc1ccc(CN2CC(N3CCC[C@@H]3C)CS2(=O)=O)cc1 (stereo partly drawn)	1	nt	nt	nt	nt	nt
CC(O)CNc1nc2ccccc2n1CC(=O)NC12CC3CC(CC(C3)C1)C2 (stereo not drawn)	-3	-3%	0%	-14%	-7%	0%
SMILES	HCMV antiviral	HCV inh	Pf growth 96h	Pf growth 48h	Sm TGR inh	SARS PLpro yeast
O=C(Nc1sc2c(c1C(=O)O)CCCC2)c1cccs1	26	?	315%	39%	-3%	-53%
COc1ccc(CCC(=O)N/N=C/c2ccc3c(c2)OCO3)cc1	-9	16%	nt	nt	nt	nt
CCCNC1=C(C)C(=O)C2=C(C1=O)C(COC(N)=O)[C@]1(OC)C3NC3CN21 (stereo partly drawn)	-69*	?	0.19µM*	1.3µM*	35µM*	1%
O=C(NCc1ccco1)C1CC(c2c(Cl)cccc2Cl)=NO1 (stereo not drawn)	-33	?	?	?	40µM*	0%
Cc1ccc(NC(=O)Cn2cc(S(=O)(=O)N3CCC(C)CC3)c3ccccc3c2=O)c(Br)c1	-4	nt	nt	nt	1%	nt
Cc1ccc2cc(CN(C(=O)c3ccco3)c3cccc(C)c3C)c(=O)[nH]c2c1	?	-29%	4%	?	13µM*	1%
O=C(Cn1c(=O)oc2cc(S(=O)(=O)N3CCCC3)ccc21)NCc1ccc(F)cc1	-70*!	3%	6.6µM*	nt	1%	-6%
CCn1c(O)c(/C=C2\C=Nc3ccccc32)sc1=O	156	?	7.4µM*	82%	1%	-8%
COC(=O)c1ccc(C23CC4(C2)[C@H](CN(Cc2ccc(-c5ccccc5)cc2)[C@@H]4c2ccccc2)C3c2ccc(Cl)nc2)cc1 (stereo partly drawn)	6	14%	?	12µM*	?	0%
CCN(CC)S(=O)(=O)c1ccc(/C=C/C(=O)N(c2ccccn2)C2CCCCC2)cc1	?	-19%	4.7µM*	-5%	1%	3%
COc1cc2c(cc1OC)C(C)N(C(=O)c1cc3n(n1)C(C(F)(F)F)CC(c1ccco1)N3)CC2 (stereo not drawn)	10	?	nt	6.6µM*	25µM*	24%
O=C1Nc2ccccc2-n2nnnc2C1N1CCN(C(=O)C2CCCO2)CC1 (stereo not drawn)	20	nt	nt	nt	nt	nt
Cc1oc(-c2ccccc2Cl)nc1CS(=O)CC(=O)NCc1ccc(Cl)cc1 (stereo not drawn)	-30	-26%	-20%	10%	-4%	-12%
COc1cccc(-c2nn(-c3ccccc3)cc2C(=O)O)c1	9	7%	21%	-9%	3%	4%
CC1CC2(CCCC2)Nc2ccc(F)cc21 (stereo not drawn)	?	12%	3%	-6%	40µM*	8%
Cc1cccc(NC(=O)c2ccc(C(=O)c3ccccc3)o2)c1	77	13%	?	-20%	nt	-1%
CC(C)NC(=O)C1CCN(C2CCN(CC3CC=CCC3)CC2)CC1 (stereo not drawn)	11	?	?	-14%	1%[57.1 µM]	24%
Cc1ccccc1S(=O)(=O)Cc1ccc(C(=O)NCc2cccs2)o1	42	-10%	?	nt	4%	8%
C=CCNC(=S)NNC(=O)COc1ccc2cc(Br)ccc2c1	7	-16%	?	68%	nt	-4%
Cc1ccc(-c2c[n+](CC(=O)c3cccs3)c3n2CCC3)cc1	?	-9%	4.1µM*	2.3µM*	1%	-1%
CC(=O)N1CCN(c2cc3c(cc2F)c(=O)c(C(=O)O)cn3C2CC2)CC1	-24	15%	-89%[5.75 µM]	?	3%	1%
